# Measured values taken from publication PMC8769072, “Proteome‐scale mapping of binding sites in the unstructured regions of the human proteome” (Molecular Systems Biology, 2022).
# Chain of YAP1 169-207, P46937 (P46937 169-207): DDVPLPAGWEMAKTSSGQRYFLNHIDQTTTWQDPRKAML
# Chain of NEDD4 890-928, P46934 (P46934 890-928): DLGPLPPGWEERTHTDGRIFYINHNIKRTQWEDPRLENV
# Chain of PDCD6IP 360-702, Q8WUM4 (Q8WUM4 360-702): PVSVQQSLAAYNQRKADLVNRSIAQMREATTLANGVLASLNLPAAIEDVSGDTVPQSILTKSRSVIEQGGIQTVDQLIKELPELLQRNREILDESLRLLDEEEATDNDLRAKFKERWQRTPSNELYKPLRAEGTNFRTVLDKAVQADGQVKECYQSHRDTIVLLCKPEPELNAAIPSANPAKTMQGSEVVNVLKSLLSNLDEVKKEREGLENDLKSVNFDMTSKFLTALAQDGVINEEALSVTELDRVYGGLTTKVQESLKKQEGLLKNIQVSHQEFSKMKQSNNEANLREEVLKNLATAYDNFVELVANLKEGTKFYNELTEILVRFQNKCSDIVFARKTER
# Chain of PEX14 16-84, O75381 (O75381 16-84): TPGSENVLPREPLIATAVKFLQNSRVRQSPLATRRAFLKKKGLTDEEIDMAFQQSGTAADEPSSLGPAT
# Chain of OXSR1 434-527, O95747 (O95747 434-527): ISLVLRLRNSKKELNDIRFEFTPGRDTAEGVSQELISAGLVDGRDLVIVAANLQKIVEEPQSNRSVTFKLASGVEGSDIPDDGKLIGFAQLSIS
binder,measurement,setting,value
"KVVDIPTYEEAVSFPV [TMEM61, Q8N0U2]",selected by phage display,"NEDD4 890-928, P46934",confidence 2 (active)
"SWLASYLADADALPSA [CAMTA1, Q9Y6Y1]",selected by phage display,"PEX14 16-84, O75381",confidence 3 (active)
"EDVKRHSSASFENVWL [IRS1, P35568]",selected by phage display,"PEX14 16-84, O75381",confidence 3 (active)
"RDPEPPEPPTYRAQGV [BSN, Q9UPA5]",selected by phage display,"NEDD4 890-928, P46934",confidence 3 (active)
"TKVGRFQVTTTANKVG [WNK1, Q9H4A3]",selected by phage display,"OXSR1 434-527, O95747",confidence 4 (active)
"EMGDWQEVWDENTGAY [FNBP4, Q8N3X1]",selected by phage display,"PEX14 16-84, O75381",confidence 3 (active)
"FRVYPELPKPSISSNN [CEACAM5, P06731]",selected by phage display,"PDCD6IP 360-702, Q8WUM4",confidence 3 (active)
"STATSPDGGTTFEHLW [TP73, O15350]",selected by phage display,"PEX14 16-84, O75381",confidence 3 (active)
"WSLELEDQERHFLQQA [NUP62, P37198]",selected by phage display,"PEX14 16-84, O75381",confidence 2 (active)
"TELQQLWKEVTSAHTA [FOXP1, Q9H334]",selected by phage display,"PEX14 16-84, O75381",confidence 3 (active)
"AWIRDYSSGGSSRTLD [TNKS1BP1, Q9C0C2]",selected by phage display,"PEX14 16-84, O75381",confidence 2 (active)
"QLWHHDYLLGHLDDEG [TTC31, Q49AM3]",selected by phage display,"PEX14 16-84, O75381",confidence 2 (active)
"LYPPLINLWEGDSEKD [LRRN1, Q6UXK5]",selected by phage display,"PDCD6IP 360-702, Q8WUM4",confidence 4 (active)
"DMPFDELLALYGYEAS [MIER2, Q8N344]",selected by phage display,"PDCD6IP 360-702, Q8WUM4",confidence 2 (active)
SPAPTSRFSITHVSDS,selected by phage display,"OXSR1 434-527, O95747",confidence 2 (active)
"EWYEEHAREQEQQRQL [TPCN1, Q9ULQ1]",selected by phage display,"PEX14 16-84, O75381",confidence 2 (active)
"SVVIPPPDYLEALSMG [BAIAP2L1, Q9UHR4]",selected by phage display,"NEDD4 890-928, P46934",confidence 4 (active)
same,selected by phage display,"YAP1 169-207, P46937",confidence 3 (active)
"YPQDSLAQIKAVYANL [TSHZ1, Q6ZSZ6]",selected by phage display,"PDCD6IP 360-702, Q8WUM4",confidence 2 (active)
"WYPSLATMQESLRVKQ [GADD45GIP1, Q8TAE8]",selected by phage display,"PDCD6IP 360-702, Q8WUM4",confidence 3 (active)
"GKMSREPPPPYVTPAT [ESS2, Q96DF8]",selected by phage display,"NEDD4 890-928, P46934",confidence 4 (active)
same,selected by phage display,"YAP1 169-207, P46937",confidence 4 (active)
"SWNPPEYDGGAQISNY [TTN, Q8WZ42]",selected by phage display,"NEDD4 890-928, P46934",confidence 2 (active)
"LEDVSKPPAYAYPATP [TNRC18, O15417]",selected by phage display,"NEDD4 890-928, P46934",confidence 3 (active)
"HKLTEREWAEEWKHLN [CBFA2T3, O75081]",selected by phage display,"PEX14 16-84, O75381",confidence 3 (active)
"SENESLWKEVSELRAK [HSF2, Q03933]",selected by phage display,"PEX14 16-84, O75381",confidence 3 (active)
"SEQYDSLLRQMWERMD [GTPBP1, O00178]",selected by phage display,"PEX14 16-84, O75381",confidence 2 (active)
"NNPVLNDLPQYMPPDF [STPG4, Q8N801]",selected by phage display,"NEDD4 890-928, P46934",confidence 3 (active)
"LALSDPGLEPPVYVPP [JCAD, Q9P266]",selected by phage display,"NEDD4 890-928, P46934",confidence 3 (active)
"YKLYPGLSSYHERVGN [SH3YL1, Q96HL8]",selected by phage display,"PDCD6IP 360-702, Q8WUM4",confidence 3 (active)
TPTPAPFSRFTVSPAP,selected by phage display,"OXSR1 434-527, O95747",confidence 3 (active)
"FYLYPDLSRLSDPQVW [SLC6A11, P48066]",selected by phage display,"PDCD6IP 360-702, Q8WUM4",confidence 3 (active)
"YPSLTNLKAQADTARA [UVSSA, Q2YD98]",selected by phage display,"PDCD6IP 360-702, Q8WUM4",confidence 2 (active)
"VVEGPWTLAALYPALP [GDPD4, Q6W3E5]",selected by phage display,"PDCD6IP 360-702, Q8WUM4",confidence 3 (active)
"LGRDLYPNLAEERSRW [MCC, P23508]",selected by phage display,"PDCD6IP 360-702, Q8WUM4",confidence 3 (active)
"RNSPPPYGFHLSPEEM [RHBDD1, Q8TEB9]",selected by phage display,"NEDD4 890-928, P46934",confidence 2 (active)
"MDQNNSLPPYAQGLAS [TBP, P20226]",selected by phage display,"NEDD4 890-928, P46934",confidence 2 (active)
"DLHHTPGYPTPPPYPF [C11orf53, Q8IXP5]",selected by phage display,"NEDD4 890-928, P46934",confidence 3 (active)
same,selected by phage display,"YAP1 169-207, P46937",confidence 3 (active)
"VHDAVVNDNLETIWLL [BCORL1, Q5H9F3]",selected by phage display,"PEX14 16-84, O75381",confidence 3 (active)
"MPTNFTVVPVEAHADG [SLC12A7, Q9Y666]",selected by phage display,"OXSR1 434-527, O95747",confidence 2 (active)
"DWSSQYSMVAGAGREN [LENG8, Q96PV6]",selected by phage display,"PEX14 16-84, O75381",confidence 3 (active)
"KPPPYLRNLSSDDANV [UBE2L6, O14933]",selected by phage display,"NEDD4 890-928, P46934",confidence 2 (active)
"HGRYAEALEQHWQELQ [TONSL, Q96HA7]",selected by phage display,"PEX14 16-84, O75381",confidence 4 (active)
"HLPQAPPYTDAPPAYS [DAZAP2, Q15038]",selected by phage display,"NEDD4 890-928, P46934",confidence 3 (active)
"NWNEWKTGRFLILQTE [DNAH2, Q9P225]",selected by phage display,"OXSR1 434-527, O95747",confidence 3 (active)
"YLEDLPPPPEYELAPS [GRSF1, Q12849]",selected by phage display,"NEDD4 890-928, P46934",confidence 2 (active)
"DATLASGRFTISTLLS [SLC12A3, P55017]",selected by phage display,"OXSR1 434-527, O95747",confidence 2 (active)
"FSRFSVSPALETPGPP [LMTK3, Q96Q04]",selected by phage display,"OXSR1 434-527, O95747",confidence 2 (active)
"DSVPSNTNRFQVSVIN [SLC12A1, Q13621]",selected by phage display,"OXSR1 434-527, O95747",confidence 4 (active)
"DDLSVEWDAMGGKVQD [FSD1, Q9BTV5]",selected by phage display,"PEX14 16-84, O75381",confidence 4 (active)
"DSLQDSWATAAGTSRI [CPEB2, Q7Z5Q1]",selected by phage display,"PEX14 16-84, O75381",confidence 3 (active)
"GLYPQLAVPDAFNSSR [DHX34, Q14147]",selected by phage display,"PDCD6IP 360-702, Q8WUM4",confidence 2 (active)
"LYPSTSSLLTNHQHEG [STAM, Q92783]",selected by phage display,"PDCD6IP 360-702, Q8WUM4",confidence 3 (active)
"SEEGKPQLVGRFQVTS [WNK4, Q96J92]",selected by phage display,"OXSR1 434-527, O95747",confidence 4 (active)
"TPLWEETMLKAWQHYL [WDFY4, Q6ZS81]",selected by phage display,"PEX14 16-84, O75381",confidence 2 (active)
"LAGPESPPPPYSRLSP [SMAD6, O43541]",selected by phage display,"NEDD4 890-928, P46934",confidence 3 (active)
"SPASWERLLAYGWSHA [MIR1-1HG, Q9H1L0]",selected by phage display,"PEX14 16-84, O75381",confidence 3 (active)
"ELEDEWQEVMGRFEGD [NFKBIL1, Q9UBC1]",selected by phage display,"PEX14 16-84, O75381",confidence 4 (active)
"SEEAKGRFRVNFVDPA [SLC12A2, P55011]",selected by phage display,"OXSR1 434-527, O95747",confidence 2 (active)
"RFEVAPAPEPASGAQK [PIK3R6, Q5UE93]",selected by phage display,"OXSR1 434-527, O95747",confidence 3 (active)
"VSNQPPKYTQPSLPSQ [ATN1, P54259]",selected by phage display,"NEDD4 890-928, P46934",confidence 3 (active)
same,selected by phage display,"YAP1 169-207, P46937",confidence 2 (active)
"RAQPPDYTFPSGSGAH [PI4K2A, Q9BTU6]",selected by phage display,"NEDD4 890-928, P46934",confidence 2 (active)
"SSGGGSVTLDPLEHAW [SOWAHC, Q53LP3]",selected by phage display,"PEX14 16-84, O75381",confidence 3 (active)
